# LmPK inhibitor: inhibitors of Leishmania mexicana pyruvate kinase. Q27686. purified LmPK, Kinase-Glo ATP luminescence, 1 h. Potency, µM (titrated, usually from 57.5 µM), without a hit: at the top dose activity change, negative = inhibition, hits mostly inhibitors. actives 0.37% (n = 290,000). AID 1721; active = well fitted curve in the direction sought with a large enough effect; inconclusive = small, poorly fitted or top-dose-only effect, or another doubt; inactive = no such curve, though single readings can be large; an effect the other way counts as inactive or inconclusive; note: potency is the fitted concentration of half-maximal effect; % is set by controls: 0 for no effect and ±100 for the full control effect
# Target sequence (Q27686 whole entry, looked up): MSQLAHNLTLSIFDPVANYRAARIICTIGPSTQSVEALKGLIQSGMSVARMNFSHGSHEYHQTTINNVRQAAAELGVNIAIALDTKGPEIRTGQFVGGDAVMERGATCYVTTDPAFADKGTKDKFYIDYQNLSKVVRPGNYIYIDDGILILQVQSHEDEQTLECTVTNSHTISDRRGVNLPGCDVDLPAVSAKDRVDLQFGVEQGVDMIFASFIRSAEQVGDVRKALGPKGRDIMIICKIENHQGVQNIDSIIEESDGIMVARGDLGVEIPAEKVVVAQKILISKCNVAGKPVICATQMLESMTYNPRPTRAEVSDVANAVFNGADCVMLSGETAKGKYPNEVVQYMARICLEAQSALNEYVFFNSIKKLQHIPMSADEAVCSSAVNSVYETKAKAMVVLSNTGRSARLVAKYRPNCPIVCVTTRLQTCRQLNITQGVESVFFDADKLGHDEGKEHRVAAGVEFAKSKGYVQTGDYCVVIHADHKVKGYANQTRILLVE
#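 Screened at intermediate enzyme activity to detect both inhibitors and activators: LmPK at 0.1 nM, with a 0.5 nM enzyme column as activation reference. PEP 0.5 mM, ADP 0.1 mM; ATP detected by luminescence after 1 h.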
# Sm TGR block: inhibitors of Schistosoma mansoni thioredoxin glutathione reductase | purified TGR, DTNB reduction, TNB absorbance 405 nm | Potency, µM (titrated, usually from 114 µM), without a hit: at the highest dose activity change, negative = inhibition, usual class: inhibitors | actives 3% (n = 360,000) | AID 485364; active = well fitted curve in the direction sought with a large enough effect; inconclusive = small, poorly fitted or top-dose-only effect, or another doubt; inactive = no such curve, though single readings can be large; an effect the other way counts as inactive or inconclusive; note: potency is the fitted concentration of half-maximal effect; % is set by controls: 0 for no effect and ±100 for the full control effect; nearly all actives have a fitted effect of over 60% in size
#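 Kinetic colorimetric format: TGR-catalysed, NADPH-driven DTNB reduction monitored via TNB absorbance. Enzyme dispensed at 20 nM; compound exposure 15 min at room temperature before reaction start.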
# SARS PLpro yeast: blocks SARS-CoV papain-like protease in a yeast assay; S. cerevisiae expressing SARS-CoV PLpro, growth rescue; actives 0.19% (n = 330,000); Potency, µM (titrated, usually from 32.9 µM), without a hit: top-dose activity, positive = growth rescue, actives largely listed as activators; AID 485353; note: potency is the fitted concentration of half-maximal effect; 0% is about no effect; nearly all actives have a fitted effect of over 55% in size
# NS1 function inh: inhibitors of influenza NS1 protein function; actives 0.4% (n = 270,000); Potency, µM (titrated, usually from 46.1 µM), inactives show at the top dose activity, positive = more growth; note: potency is the fitted concentration of half-maximal effect; actives are rising curves; nearly all actives have a fitted effect of over 50% in size
#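 In this qHTS, NS1 from influenza A is expressed in budding yeast, where it slows growth. Cells are switched from glucose to 2% galactose medium (pH 6.0, -URA), treated with compound, and growth recovery is read at OD600.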
# RE007 growth inh: less growth of the S. pombe RE007 Vpr strain; S. pombe RE007 Vpr strain, BacTiter-Glo ATP luminescence, 24 h; Potency, µM (series often up to 92.2 µM), without a hit: at the top dose activity change, negative = less growth, hits mostly inhibitors; actives 0.21% (n = 360,000); active = well fitted falling curve with a large enough effect; inconclusive = small, poorly fitted or top-dose-only effect; inactive = no such curve, though single readings can be large or run the other way; note: potency is the fitted concentration of half-maximal effect; % is set by controls: 0 for no effect and ±100 for the full control effect; nearly all actives have a fitted effect of over 50% in size
#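 Fission yeast RE007 carrying one integrated HIV-1 vpr copy, seeded at OD 0.01 in PMG+AL medium with 23 nL pinned compound. Grown 24 h at 30 degrees; viability read by BacTiter-Glo luminescence after 5 min.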
# TbPYK inhibitor: T. brucei pyruvate kinase inhibition | TbPYK enzyme, Kinase-Glo Plus ATP luminescence, 45 min | Potency, µM (series often up to 76.8 µM), for inactives: at the top dose activity, negative = inhibition, usual class: inhibitors | actives 0.12% (n = 410,000) | AID 624173; active = well fitted curve in the direction sought with a large enough effect; inconclusive = small, poorly fitted or top-dose-only effect, or another doubt; inactive = no such curve, though single readings can be large; an effect the other way counts as inactive or inconclusive; note: potency is the fitted concentration of half-maximal effect; % is set by controls: 0 for no effect and ±100 for the full control effect; nearly all actives have a fitted effect of over 50% in size
#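 TbPYK + substrate in 50 mM TEA pH 7.2, 100 mM KCl, 10 mM MgCl2, 0.05% BSA, 0.01% Tween-20; cpd pinned; ADP 130 uM final; 45 min RT; Kinase-Glo Plus 10 min; luminescence endpoint.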
# NS1 inh valid: validation of influenza NS1 protein function inhibitors; shares compounds with NS1 function inh; influenza NS1 function cell assay, 15-point titration; activity change, negative = inhibition, % at 32.9 µM; 1,400 tested, under 10 active; AID 492980; note: 0% is about no effect
# PR8 titer: influenza virus titer reduction, NS1 project. shares compounds with NS1 function inh. MDCK infected influenza A/PR/8/34, virus titer TCID50; hits give low values. virus titer (log TCID50), log10 TCID50 at 5 µM. actives 30% (n = 95). AID 504647; call rule not given here
# * = called active by the depositor; u = inconclusive; x = not tested or not shown; [ ] = another dose, or the depositor's remark. Hits are enriched below; roughly 3.3% of the tested compounds scored in any of these assays. Unless noted, calls come from the whole dose curve.
SMILES,LmPK inhibitor,Sm TGR block,SARS PLpro yeast,NS1 function inh,RE007 growth inh,TbPYK inhibitor,NS1 inh valid,others
Clc1ccccc1-c1nnc2sc(-c3ccncc3)nn12,2%,4%,-5%,4%,6%,-2%,x,
Oc1ccc(/C=N/Nc2ncnc3c2ncn3Cc2ccccc2)cc1O,-1%,-24%,u,14µM*,8%,3%,0,
COc1cc(/C=N/NC(=O)c2ccc(CSc3nc4ccccc4[nH]3)cc2)cc(OC)c1OC,1%,3%,13%,13µM*,x,-6%,u,PR8 titer=8
CCC(C(=O)NCCN1CCN(C)CC1)n1c(C)c2cnn(-c3ccccc3)c(=O)c2c1C (configuration not stated),0%,0%,-3%,u,32%,-6%,0,
O=C(N/N=C/c1c(O)n(Cc2ccccc2)c(=O)c2ccccc12)c1cccnc1,3%,0%,u,x,-15%,-9%,x,
O=C(C1CCCN(S(=O)(=O)c2cccc3nonc23)C1)N1CCC(Cc2ccccc2)CC1 (configuration not stated),-1%,-6%,x,10µM*,5%,-4%,-33,
COc1cc(C2C(C#N)=C(N)Oc3c2ccc2ccccc32)ccc1OCC(=O)Nc1cccc(C)c1 (configuration not stated),3%,1%,12%,11µM*,16%,-4%,5,PR8 titer=8.3
Cc1cccc(NC(=O)c2cc(NC(=O)c3ccccc3)ccc2N2CCCCC2)c1,3%,2%,-2%,u,-1%,-4%,2,PR8 titer=8.5
COc1cccc(CN(C(=O)c2oc3cc(C)ccc3c2C)C2CCS(=O)(=O)C2)c1 (configuration not stated),x,7%,x,x,x,2%,x,
COc1ccc(NC(=O)Nc2ccccc2OCc2cc(=O)n3ccccc3n2)c(OC)c1,x,-4%,x,x,x,5%,x,
O=C(Nc1ccc(O)cc1)C1CC=CCC1 (configuration not stated),-5%,-3%,3%,13µM*,-14%,-2%,9,
CCOC(=O)CSc1nc2ccc(N3CCOCC3)cc2c(=O)n1Cc1ccc2c(c1)OCO2,-1%,-17%,-2%,u,x,x,-26,
CCOC(=O)c1cc(OC(=O)c2cccnc2)n(-c2ccccc2)n1,-4%,-2%,10%,2µM*,x,x,u,
COC(=O)C(NC(=O)c1ccccc1C)(Nc1ncc(S(=O)(=O)c2ccc([N+](=O)[O-])cc2)s1)C(F)(F)F (configuration not stated),6%,2%,6%,10%,-3%,0%,x,
CC1CCC(C(C)C)C(OC(=O)CSc2nc(N)cc(=O)[nH]2)C1 (configuration not stated),2%,12%,-4%,8.9µM*,10%,0%,3,
C/C(=C\C(=O)OCC(=O)NCc1ccccc1)C(=O)OCC(=O)NCc1ccccc1,-3%,-9%,10%,16%,2%,-7%,x,
Cc1cccc(CNC(=O)c2ccc(-c3nc(CS(=O)(=O)c4ccccc4)c(C)o3)cc2)c1,x,u,x,x,x,-12%,x,
COc1ccc(C2/C=C\CN(S(=O)(=O)c3ccc4ccccc4c3)CC(=O)N2Cc2ccc(F)cc2)cc1 (configuration not stated),4%,9%,2%,2.8µM*,3%,-7%,-31,PR8 titer=8
Cc1ccc(NC(=S)Nc2cccc3cnccc23)cc1C,1%,u,2%,-1%,-29%,-2%,x,
COC(=O)c1ccccc1N=Cc1c(O)[nH]c(=O)[nH]c1=O,0%,3%,3%,10%,-7%,2%,x,
COC(=O)C1=C(C)OC(N)=C(C#N)C1c1c(C)nn(C)c1C (configuration not stated),7%,u,10%,2.2µM*,-3%,-5%,10,
CCCN(C(=O)c1noc2c1COc1ccc(C)cc1-2)c1ccc(Cl)c(Cl)c1,x,4%,x,x,x,u,x,
Cn1nc(-c2ccccc2)c(C#N)c1Sc1cccc(Cl)c1,7%,23%,-4%,u,-20%,-5%,-14,
CC(C)(C)c1ccc(-n2nc(C(N)=O)c(O)cc2=O)cc1,-2%,0%,6%,-4%,-8%,-18%,x,
O=C(c1cc(-c2ccncc2)nc2ccccc12)N1CCN(c2ccc(N3CCOCC3)nn2)CC1,3%,-26%,9%,u,6%,8%,-33,
SMILES,LmPK inhibitor,Sm TGR block,SARS PLpro yeast,NS1 function inh,RE007 growth inh,TbPYK inhibitor,NS1 inh valid,others
CN(C)/C=C1\SC(=S)N(c2ccc(Br)cc2)C1=O,-18%,-3%,-4%,u,-3%,-20%,-10,
Cc1cnc(C(=O)Nc2cccc3ncccc23)cn1,-7%,3%,-9%,-10%,8%,1%,x,
COc1ccc2nc(/N=C\N(C)C)sc2c1,-12%,-28%,-3%,-4%,-8%,-11%,x,
O=C1NN(c2ccc(Br)cc2)C(=O)/C1=C\c1ccc(O)cc1O,-3%,-10%,-5%,4µM*,37%,1%,-14,
CC(C)N(Cc1cn(C)nc1-c1cccc(Cl)c1)CC1CCC(=O)N1 (configuration not stated),0%,31%,-1%,-1%,17%,4%,x,
COc1ccc(NC(=O)N2CCc3nc(-c4ccccc4)c4c(c3C2)CO[C@@H](C)C4)cc1,-4%[11.5 µM],x,x,x,x,x,x,
COc1ccc(CCNC(=O)c2ccc3c(c2)N(Cc2ccc(C)cc2)CCS3)cc1OC,4%,2%,-4%,7.9µM*,-1%,-2%,0,
CCOc1ccc(-c2cn(-c3ccccc3OC)c(=S)[nH]2)cc1,4%,8%,1%,u,-6%,-21%,-34,
COc1ccc(S(=O)(=O)N2CCOC2CNC(=O)C(=O)NCCc2c[nH]c3ccccc23)cc1C (configuration not stated),-2%,-8%,-3%,14µM*,1%,-15%,1,
CCOC(=O)c1c(C)[nH]c(C(=O)/C(C#N)=C/c2ccc(OCC)cc2)c1C,1%,-12%,16%,4µM*,x,-3%,-21,
CCOC(=O)c1cc(OC(=O)c2cccc(C)c2)n(-c2ccccc2)n1,x,8%,x,x,x,-1%,x,
COc1cc(NC(=O)c2ccccc2)c(OC)cc1NC(C)=O,8%,3%,-3%,u,0%,-4%,1,
CC(=O)N1CCN=C1SCc1ccccc1F,4%,-9%,2%,1.3µM*,9%,-5%,5,
